Read-out in assay [1]: X-box binding protein 1 (XBP1), XBP1 (gene 7494)
The experiment in a line: LTEA_HepaRG_XBP1: Life Technologies and Expression Analysis (LTEA) Assay for X-box binding protein 1 (XBP1) using HepaRG (AID 2283540; active = hit-call score of the fitted dose curve at least 0.9, where 1 is the maximum; inactive = score below 0.9). The note with it: mRNA level, 48 h; actives raise or lower the signal. The method, boiled down: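 Eight concentrations (half-log, highest 100 uM, 0.5% DMSO) tested in duplicate on HepaRG cells over 48 h in serum-free induction medium; qRT-PCR of XBP1 normalised to ACTB, GAPDH, POLR2A.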

Assay [2] can be described thus: ATG_XTT_Cytotoxicity: Cytotoxicity Assessment in the Attagene TRANS-FACTORIAL HepG2 Assay (AID 2283584).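 As to AC50: XTT signal for cell number as viability in transfected HepG2 cells; cells exposed to compound for 24 h before reading; active means loss of viability signal versus DMSO baseline.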 The method, boiled down: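 24 h chemical exposure of reporter-transfected HepG2; XTT signal loss vs DMSO indicates cytotoxicity.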
Assay [3] can be described thus: Tanguay_ZF_120hpf_MORT_legacy: (Legacy) Oregon State University Tanguay Lab 120 Hour Post-fertilization zebrafish Assay for Mortality (AID 2283633). The method, boiled down: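 Single dechorionated Tropical 5D embryos were held with test chemical (0.64% DMSO final) from 6 to 120 hpf at 28C under foil. Deaths at 24 or 120 hpf were recorded as binary calls, analysed for increase over DMSO controls.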

Assay [4] in a line: Tanguay_ZF_120hpf_YSE_legacy: (Legacy) Oregon State University Tanguay Lab 120 Hour Post-fertilization zebrafish Assay for Yolk Sac Edema (AID 2283634). The method, boiled down: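 Single dechorionated embryos were held in sealed plates at 28C with test chemical (0.64% DMSO final) from 6 hpf until 120 hpf. Edema of the yolk sac was then recorded as a binary endpoint; non-mortality endpoints were skipped for dead embryos.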

The nature of assay [5]: Tanguay_ZF_120hpf_AXIS_legacy: (Legacy) Oregon State University Tanguay Lab 120 Hour Post-fertilization zebrafish Assay for Body Axis Malformation (AID 2283635). The method, boiled down: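 Each dechorionated embryo was exposed alone from 6 hpf, with DMSO at 0.64% (vol/vol) and trimethyltin chloride 5 uM as positive control. Axis malformation was recorded at 120 hpf unless the embryo had died.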

The nature of assay [6]: Tanguay_ZF_120hpf_EYE_legacy: (Legacy) Oregon State University Tanguay Lab 120 Hour Post-fertilization zebrafish Assay for Eye Malformation (AID 2283636).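 Also: binary presence or absence of eye malformation scored by brightfield in 120 hpf larvae.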 The method, boiled down: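 5D wild-type embryos, pronase-dechorionated at 4 hpf; static exposure 6–120 hpf, 28C, dark; DMSO 0.64% final; 5uM trimethyltin chloride positive control. Binary eye-defect scoring at 120 hpf; dead embryos not scored.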

Assay [7] is described as follows: Tanguay_ZF_120hpf_SNOU_legacy: (Legacy) Oregon State University Tanguay Lab 120 Hour Post-fertilization zebrafish Assay for Snout Malformation (AID 2283637). The method, boiled down: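 Binary brightfield scoring of snout malformation at 120 hpf. Dechorionated 5D wild-type embryos, one per well, static exposure from 6 hpf at 28C, sealed and dark; final DMSO 0.64% (vol/vol), DMSO as baseline; 5uM trimethyltin chloride positive control.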

Assay [8] can be described thus: Tanguay_ZF_120hpf_BRAI_legacy: (Legacy) Oregon State University Tanguay Lab 120 Hour Post-fertilization zebrafish Assay for Brain Malformation (AID 2283641). Put shortly:
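Static exposure of staged wild-type embryos until 120 hpf, kept at 28C with light excluded and final DMSO of 0.64% (vol/vol). Presence or absence of brain malformation was noted under brightfield; mortality precluded scoring.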

A short description of assay [9]: Tanguay_ZF_120hpf_PFIN_legacy: (Legacy) Oregon State University Tanguay Lab 120 Hour Post-fertilization zebrafish Assay for Pectoral Fin Malformation (AID 2283648).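 Also: each larva judged yes or no for fin defect by brightfield with dead larvae skipped.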 Put shortly: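 Binary pectoral fin malformation call at 120 hpf by brightfield microscopy; 5D wild-type zebrafish, chorion removed at 4 hpf, one embryo per well from 6 hpf, static exposure at 28C; DMSO (0.64% final) as baseline.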

A short description of assay [10]: TOX21_p53_BLA_p2_viability: Viability Assessment in the Tox21 HCT-116 p53 Agonism Beta-lactamase Assay, Phase 2 (AID 2283591).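 Also: compound exposure lasted 16 h at 37 °C; actives lower the ATP signal meaning cytotoxicity.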 Put shortly:
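HCT116 p53-bla cells, 4000/well, dosed after 5 h plating (217-fold dilution of DMSO stocks) and incubated 16 h at 37C. Viability taken as cellular ATP by CellTiter-Glo luminescence after 30 min RT; signal loss marks cytotoxicity.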

The target in assay [11] is Cellular tumor antigen p53 (Homo sapiens) (UniProt P04637). Put plainly: TOX21_p53_BLA_p2_ratio: Tox21 HCT-116 p53 Agonism Beta-lactamase Assay, Ratio, Phase 2 (AID 2283592). The method, boiled down: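 DMSO-normalized, positive-direction endpoint derived from the 460 nm/530 nm FRET ratio in HCT116 p53 beta-lactamase reporter cells exposed 16 h at 37C and loaded with CCF4-AM for 2 h.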
Chain of Cellular tumor antigen p53 (Homo sapiens) (P04637 whole entry, looked up): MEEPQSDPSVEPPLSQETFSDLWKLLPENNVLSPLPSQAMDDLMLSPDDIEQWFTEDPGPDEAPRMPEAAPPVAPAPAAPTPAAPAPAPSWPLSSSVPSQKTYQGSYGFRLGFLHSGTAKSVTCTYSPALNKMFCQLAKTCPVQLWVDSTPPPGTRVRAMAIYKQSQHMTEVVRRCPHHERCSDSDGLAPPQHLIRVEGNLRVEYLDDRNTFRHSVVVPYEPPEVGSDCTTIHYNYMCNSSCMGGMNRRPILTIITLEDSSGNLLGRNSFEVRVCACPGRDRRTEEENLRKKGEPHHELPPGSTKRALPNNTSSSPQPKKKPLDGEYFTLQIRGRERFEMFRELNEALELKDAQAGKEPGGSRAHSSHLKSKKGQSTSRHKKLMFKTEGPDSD

Assay [12] in a line: TOX21_p53_BLA_p3_viability: Viability Assessment in the Tox21 HCT-116 p53 Agonism Beta-lactamase Assay, Phase 3 (AID 2283593).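 Also: cells exposed to compound for 16 h before reading.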 The method, boiled down: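 HCT116 cells, 4000/well, dosed 5 h after plating by pin transfer (217-fold dilution from DMSO stock) and incubated 16 h at 37C, 5% CO2. Viability read as ATP luminescence with CellTiter-Glo after 30 min at room temperature.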

In assay [13] the target is Cellular tumor antigen p53 (Homo sapiens) (UniProt P04637). The experiment in a line: TOX21_p53_BLA_p3_ratio: Tox21 HCT-116 p53 Agonism Beta-lactamase Assay, Ratio, Phase 3 (AID 2283596). Put shortly:
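Cells were seeded at 4000/well, rested 5 h at 37C, then dosed with DMSO compound solutions (217-fold dilution) for 16 h. CCF4-AM substrate was loaded for 2 h at room temperature, and the 460/530 nm emission ratio was fitted for gain of signal versus DMSO.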

Assay [14] can be described thus: TOX21_p53_BLA_p4_viability: Viability Assessment in the Tox21 HCT-116 p53 Agonism Beta-lactamase Assay, Phase 4 (AID 2283597).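 Also: hits lower the luminescence signal meaning cytotoxicity.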 Put shortly:
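In this multiplexed secondary endpoint, HCT116 cells (4000 per well, compound at 5 h, 16 h treatment) received CellTiter-Glo after the beta-lactamase read. Luminescence after 30 min RT reflects ATP, and falling signal marks cytotoxicity.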

The target of assay [15] is Cellular tumor antigen p53 (Homo sapiens) (UniProt P04637). Put plainly: TOX21_p53_BLA_p5_ratio: Tox21 HCT-116 p53 Agonism Beta-lactamase Assay, Ratio, Phase 5 (AID 2283599). The method, boiled down: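 HCT-116 p53-bla cells (4000/well) plated 5 h, dosed with compound (217-fold DMSO dilution) for 16 h at 37 C; CCF4-AM substrate 2 h at room temperature. Activity is the 460/530 nm emission ratio (405 nm excitation), fitted in gain-of-signal direction versus DMSO.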

Assay [16] in a line: TOX21_p53_BLA_p5_viability: Viability Assessment in the Tox21 HCT-116 p53 Agonism Beta-lactamase Assay, Phase 5 (AID 2283600). The method, boiled down:
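Here cell health was gauged by ATP levels in wells holding 4000 cells, each treated 16 h with DMSO-delivered compounds at 217-fold dilution; reduced luminescence marked toxicity.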

The target in assay [17] is Cellular tumor antigen p53 (Homo sapiens) (UniProt P04637). The experiment in a line: TOX21_p53_BLA_p4_ratio: Tox21 HCT-116 p53 Agonism Beta-lactamase Assay, Ratio, Phase 4 (AID 2283601). Put shortly:
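HCT-116 p53 beta-lactamase reporter cells (4000/well) preincubated 5 h, then compound (217-fold dilution of DMSO stock) for 16 h at 37C. CCF4-AM substrate added 2 h at room temperature; 460/530 nm emission ratio fitted upward versus DMSO.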

Several values for one entry are separate records, joined by “and”; a condition that tells them apart may be missing. Equal values may be shown once. Inconclusive results are not listed. A structure can be active in one record and inactive in another. Activity calls are given as the source filed them. The calls were made as follows, unless noted: active = hit-call score of the fitted dose curve at least 0.9, where 1 is the maximum; inconclusive = response in the unintended direction; inactive = score below 0.9.

On to `COc1ccccc1N`, for which the outcome in assay [1], in assay [2], in assay [3], in [4], in [5] and in assay [6] was inactive. For the same compound, the outcome in assay [7], in assay [8] and in [9] was inactive.

As to `C[C@]12CC[C@@H](O)C[C@@H]1CC[C@@H]1[C@@H]2CC[C@]2(C)C(=O)CC[C@@H]12`, in [2], the compound was classed as inactive.

For the compound `CC(C)[C@@H](Nc1ccc(C(F)(F)F)cc1Cl)C(=O)OC(C#N)c1cccc(Oc2ccccc2)c1` (some centres not stated), the compound was called inactive in assay [2], in assay [10], in [11], in assay [12], in [13] and in assay [14]. For the same compound, the outcome in assay [15] and in [16] was inactive.

With `C=CCOC(N)=O`, in assay [2], the call was inactive.

Turning to `O=C1C=CC(=O)c2ccccc21`, the AC50 (usually the midpoint of the concentration-response curve, whichever way the signal moves) in [2] is 49.2 µM (active).

With `CNC(=O)N(C)c1nc2ccccc2s1`, the result in assay [2] was inactive.

In the case of `O=c1[nH]c(=O)n(Cl)c(=O)n1Cl`, in [2], the outcome was inactive.

Turning to `C[As+](C)(C)CC(=O)[O-]`, the compound was called inactive in assay [2].

Turning to `Cc1ccc(OP(=O)(Oc2ccc(C)cc2C)Oc2ccc(C)cc2C)c(C)c1`, in [2], the compound was classed as inactive.

On to `CC[N+](CC)(CC)CC`, for which the outcome in assay [2] was inactive.

For `CN(N=O)c1ccc([N+](=O)[O-])cc1`, the result in assay [2] was inactive.

As to `CC(C)(c1ccc(O)c(-c2ccccc2)c1)c1ccc(O)c(-c2ccccc2)c1`, the AC50 in [2] is 22.2 µM (active).

With `CN(C)CCN(C)C`, the outcome in assay [2] was inactive.

With `COc1nn(C(=O)NS(=O)(=O)c2ccccc2OC(F)(F)F)c(=O)n1C`, in assay [2], the compound was classed as inactive.

For the compound `CCOC(=O)c1ccccc1S(=O)(=O)NC(=O)Nc1nc(Cl)cc(OC)n1`, the compound was classed as inactive in assay [2].

Regarding `CC1(C)COP(Oc2ccccc2)OC1`, the call in [2] was inactive.

On to `Oc1c(Br)cc(Br)cc1Br`, for which the call in assay [2] was inactive.

With `OC(Cc1ccccc1Cl)(Cn1cncn1)C1(Cl)CC1` (configuration not stated), the compound was classed as inactive in [2].

Turning to `COCC(=O)N(c1c(C)cccc1C)[C@H](C)C(=O)OC`, the compound was classed as inactive in assay [2].

`C[N+](C)(C)Cc1ccccc1`: the outcome in assay [2] was inactive.

Consider `C[C@@H]1O[C@@H](O[C@H]2C[C@@H](O)[C@]3(CO)[C@H]4[C@H](O)C[C@]5(C)[C@@H](C6=CC(=O)OC6)CC[C@]5(O)[C@@H]4CC[C@]3(O)C2)[C@H](O)[C@H](O)[C@H]1O`, for which the result in assay [2] was inactive.

Regarding `CN(C1CCCCC1)C1CCCCC1`, the compound was classed as inactive in assay [2].

As to `ClCCN1CCOCC1`, in assay [2], the outcome was inactive.

Regarding `CC(C)(COCC1CO1)COCC1CO1` (configuration not stated), in assay [2], the call was inactive.

For the compound `C1CN2CCN1CC2`, in [2], the result was inactive.

Regarding `O=[N+]([O-])c1ccc(Nc2ccccc2)cc1`, the call in assay [2], in [11], in assay [12], in assay [14], in assay [16] and in assay [17] was inactive. The AC50 in assay [10] is 32.5 µM (active); in [11] it was 72.5 µM (active); in assay [12], 61 µM (active); in assay [13], 42.4 µM (active) and 90.9 µM (active); in assay [14] it was 82.4 µM (active); in assay [15] it was 52.5 µM (active) and 84.9 µM (active). Also, the AC50 in [16] is 66.3 µM (active); in assay [17] it was 43.1 µM (active).

For the compound `O=S(=O)(C(Cl)(Cl)Cl)C(Cl)(Cl)Cl`, the AC50 in assay [2] is 36.7 µM (active).

For the compound `C1CCC(C2CCCCC2)CC1`, the result in assay [2] was inactive.

For `Oc1cccc(-c2ccccc2)c1`, the result in assay [2] was inactive.

Turning to `Cc1ccccc1OP(=O)(Oc1ccccc1)Oc1ccccc1`, in assay [2], the result was inactive.

With `CCOP(=S)(OCC)SCS(=O)(=O)C(C)(C)C`, the outcome in [2] was inactive.

Turning to `O=c1nc(O)n(Cl)c(=O)n1Cl`, the compound was classed as inactive in assay [2].

As for `CCOC(=O)Cc1ccccc1`, the result in assay [2] was inactive.

On to `NC(=O)CCl`, for which the outcome in assay [2] was inactive.

In the case of `CCOCn1c(-c2ccc(Cl)cc2)c(C#N)c(Br)c1C(F)(F)F`, in assay [2], the outcome was inactive.

In the case of `CC(c1ccccc1)(c1ccc(O)cc1)c1ccc(O)cc1`, the AC50 in assay [2] was 40.4 µM (active).

For the compound `CCN(CC)C(=O)C(Cl)=C(C)OP(=O)(OC)OC`, the compound was called inactive in assay [2], in assay [10], in assay [12], in assay [13], in [14] and in [15]. In addition, the compound was called inactive in [16] and in assay [17].

(Values after PubChem BioAssay (EPA / NIEHS).)
